HIF activator = HIF pathway transcriptional activators, primary screen, cell-based, U2OS HRE-luciferase, luminescence. U2OS HRE-luciferase reporter; normalized: DMSO 0%, desferrioxamine 100%. activation, % at 7.5 µM (by protocol). 300,000 tested, 0.32% active. AID 1910, 2009;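 active = mean activation of at least 10% of the iron chelator positive control signal, with at least half of replicates also reaching 10%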
Mot1-301 SUMO = yeast Mot1-301 growth rescue at high temperature, primary screen, SUMOylation pathway inhibitor project, S. cerevisiae, ATP luminescence, 38.5C; growth rescue, % at 18.8 µM; S. cerevisiae Mot1-301 growth rescue; percent above DMSO median, 100 means doubled; 320,000 tested, 1% active;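 active = every valid replicate shows activation above 250% relative to neutral control wells; inactive = the rest, any valid replicate at or below 250%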;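 also: OY570 slx delta 5 strain wells were the positive control but not used for scaling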
ALR H2O2 inh = inhibitors of human ALR sulfhydryl oxidase, primary screen, biochemical, H2O2 detection, HRP-luminol luminescence, single point; 290,000 tested, 3.8% active; purified ALR, DTT oxidation; AID 485317, 2010; FAD-linked sulfhydryl oxidase ALR (Homo sapiens), P55789; inhibition, % (no concentration beside the values);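 active = mean replicate inhibition above about 79%, with every replicate also reaching it, limit read from the data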
Target sequence (P55789 whole entry, looked up): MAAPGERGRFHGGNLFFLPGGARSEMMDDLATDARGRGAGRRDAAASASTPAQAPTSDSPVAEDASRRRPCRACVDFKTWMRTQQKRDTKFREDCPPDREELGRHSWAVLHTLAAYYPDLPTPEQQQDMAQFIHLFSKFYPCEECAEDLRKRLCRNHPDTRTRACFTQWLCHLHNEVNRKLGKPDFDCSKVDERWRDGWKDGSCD
AI-2 QS mod = Vibrio harveyi AI-2 quorum sensing modulators, primary screen, JMH597 strain, luminescence/OD600 ratio; activity change, % at 7.5 µM; 300,000 tested, 0.4% active; Vibrio harveyi JMH597 AI-2 luminescence/OD600 ratio, 9 h; stronger effect = lower value; strain lacks LuxN and CqsS sensors; 0 = neutral-control median; in the data active = activity change below about -75%, passing the limit was not always enough;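 also: luminescence divided by OD600 gain over 9 h not by final OD600 alone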
* marks the source's active call; other numbers are inactive results; i = inactive; ? = inconclusive; . = not tested or not shown. Most compounds without a hit are left out; they make up all but 4.8% or so of the library.

SMILES	HIF activator	Mot1-301 SUMO	ALR H2O2 inh	AI-2 QS mod
Cc1ccc2c(c1)=C/C(=C\c1c(O)[nH]c(=S)[nH]c1=O)C(=O)N=2	-4	14	97*	23
CCN1CCN(Cc2cc(Br)cc(Br)c2O)CC1	0	-21	99*	17
CCN(CC)c1ccc(CN(C)CCc2ccc(OC)c(OC)c2)cc1	0	-17	99*	5
c1ccc2c(c1)CNc1ccccc1O2	0	-26	-6	15
CCC1=Nc2cc(C(=O)N3CCC4(CC3)OCCO4)ccc2Sc2ccc(C)cc21	0	-10	-11	-6
C=CCn1c(O)c(C(CC)=Nc2cccc(C(F)(F)F)c2)c(=O)[nH]c1=O	1	10	-5	25
O=[N+]([O-])c1cccc(CN2CC=C(c3ccc(F)cc3)CC2)c1	1	18	-7	8
COc1ccc(N/N=C/c2c(O)n(-c3ccc(C)c(C)c3)c(=O)[nH]c2=O)cc1	0	43	99*	6
C=C1C(=O)[C@@]23C[C@H]4[C@@H]5[C@@]6(C)CCC[C@@]57[C@@H]2[C@@H](O)[C@@H]1C[C@H]3[C@H]7N4C6	0	-1	1	1
COc1ccc(C2(c3cccc(O)c3OC)CCN(C(C)=O)CC2)cc1O	-1	-2	?	12
CCC(C)N1C(=O)/C(=C\c2cc3c4c(c2)CCCN4CCC3)C(=O)NC1=S (stereo not given)	0	-2	99*	5
C/C(=C\c1ccc(N(C)C)cc1)[N+](=O)[O-]	-5	74	.	-91*
CCN(CC)c1ccc(CNCCc2ccccc2F)cc1	0	352	99*	23
O=C(O)C1Cc2ccccc2N2CCCC12 (stereo not given)	-1	-2	92*	16
COCCNC(=O)c1c(NC(=O)c2ccc(Br)o2)n(Cc2ccccc2)c2nc3ccccc3nc12	2	830*	?	11
O=C1NC(=O)C(=Cc2ccc(-c3ccc(Cl)cc3)o2)C(=O)N1	0	-3	94*	?
N#CCCn1cc(C(=O)Nc2ccccc2Br)c(-c2ccc([N+](=O)[O-])cc2)n1	1	-4	0	26
CN1CCN(C(=O)COc2ccc(Oc3ccccc3)cc2)CC1	0	-14	.	24
O=C1NC(=O)N(c2ccccc2)C(=O)/C1=C/C=C/c1ccco1	2	-3	97*	12
Cn1c(O)c(/C=N/NC(=O)c2ccncc2)c(=O)[nH]c1=S	0	-22	19	-1
O=C(NC(=O)c1c(F)cccc1F)Nc1cc(Cl)c(F)c(Cl)c1F	0	-4	-6	19
O=C(Cc1ccccc1)Oc1cccc(-n2cnnn2)c1	0	1	98*	14
COc1cc(/C=C2\C(=O)NC(=O)N(c3ccccc3)C2=O)cc(OC)c1O	0	-19	91*	18
COc1ccc(NC(c2ccccc2)P(=O)(Oc2ccccc2)Oc2ccccc2)cc1 (stereo not given)	0	-17	-14	-2
COc1ccc(Cc2c(O)[nH]c(=S)[nH]c2=O)cc1	0	-6	-1	12
SMILES	HIF activator	Mot1-301 SUMO	ALR H2O2 inh	AI-2 QS mod
COc1ccc(OC)c(CN2CCCC(C(=O)c3sccc3C)C2)c1 (stereo not given)	-1	210	-4	15
NC(N)=N/N=C/c1ccc(N(c2ccccc2)c2ccccc2)cc1	-3	-2	94*	16
CN1CCc2nc(SCc3cccc(Br)c3)c(C#N)cc2C1	5	-11	99*	8
COc1ccc(OC)c(N2C(=O)/C(=C/c3ccco3)C(=O)NC2=S)c1	-2	-13	4	35
N#CC(Br)Br	.	166	-37	.
COC(=O)C(O)(c1ccc(NC(=O)Oc2ccccc2)cc1)C(F)(F)F (stereo not given)	0	-1	-3	-76*
O=[N+]([O-])c1cnc[nH]1	0	62	-8	25
O=S1(=O)N(Cc2ccc(F)cc2)CCCN1Cc1ccccc1Cl	-3	50	-11	12
Oc1ccc(C(=C(Cl)Cl)c2ccc(O)cc2)cc1	-1	131	86*	-70
O=C1NC(=O)C(=Cc2ccc(-c3ccc(F)cc3O)o2)C(=O)N1	1	13	98*	32
CCN(CC)c1ccc(N=Cc2c(O)n(CCc3ccc(OC)c(OC)c3)c(=O)[nH]c2=O)cc1	-1	-11	.	4
COc1cc(N2CCOCC2)ccc1C=C1C(=O)NC(=O)NC1=O	0	-15	2	0
C=C1C(=O)O[C@@H]2C[C@@H](C)[C@@H]3C4OC4C(=O)[C@@]3(C)[C@@H](O)[C@H]12 (stereo not given in full)	-4	-12	98*	-5
CCN1CCN(c2ccc([N+](=O)[O-])cc2C=C2C(=O)NC(=O)NC2=O)CC1	24*	2	-34	28
Cc1cc(N2CCCCC2)ccc1C=C1C(=O)N(C)C(=S)N(C)C1=O	0	8	90*	23
Cc1cccc(C#N)c1	.	240	0	.
CN1CCN(c2c(N)c(=O)oc3ccccc23)CC1	0	0	99*	12
O=C1NC(=O)C(=Cc2ccc(-c3ccc(S(=O)(=O)N4CCOCC4)cc3)o2)C(=O)N1	0	-5	92*	7
COC(=O)C1=C(c2ccccc2)C[C@@H]2CC[C@H]1N2C(=O)NCCS(C)=O (stereo not given in full)	0	11	14	-2
CC(Cc1ccccc1Sc1ccc(O)cc1)N(C)C (stereo not given)	0	341	99*	21
Cc1ccc(/C=C2/C(=O)NC(=O)N(CCc3ccc(F)cc3)C2=O)s1	0	-13	29	8
COCCCNC(=O)c1c(NC(=O)c2ccco2)n(Cc2ccccc2)c2nc3ccccc3nc12	0	5	-35	17
C/C(=N\Nc1ccccc1)c1c(O)n(-c2ccccc2)c(=O)[nH]c1=O	.	199	99*	-26
Cc1cccc(-n2c(O)c(/C=N/NC(=O)c3ccncc3)c(=O)[nH]c2=O)c1	0	-4	-1	9
CC(=NCCCn1ccnc1)c1c(O)n(C2CCCCC2)c(=O)[nH]c1=O	0	2	0	6
SMILES	HIF activator	Mot1-301 SUMO	ALR H2O2 inh	AI-2 QS mod
O/N=C/c1c[nH]c2ccccc12	0	10	.	5
CN1C(=O)N(C)C(=O)C2(Cc3c(ccc4ccccc34)N(C)C2)C1=O	0	727	99*	30
CN1CCN(c2ccc(NC(=O)Oc3ccccc3)cc2)CC1	-1	-1	80*	11
O=P1(Nc2ccc(F)cc2)COc2ccccc2OC1	0	-16	-8	11
CCCCN1C(=O)/C(=C/c2ccc(N3CCCCCC3)cc2)C(=O)NC1=S	0	-13	9	-2
CCOc1ccc(-n2c(O)c(/C=C3\C=Nc4ccccc43)c(=O)[nH]c2=O)cc1	-31	297*	1	2

Screening data as filed in PubChem.
